# Several values for one entry are separate records, joined by “and”; a condition that tells them apart may be missing. Identical values can stand only once. Records with an inconclusive call do not appear. A call without a number means that no potency is given here. More than one record can exist for a structure, and the calls need not agree. Activity calls are given as the source filed them. Unless noted, the call rests on the fitted dose curve; in most records, active means well fitted curve in the direction sought with a large enough effect in the repeat runs; inconclusive means weak or mixed curves; inactive means no such curve, though single readings can be large; an effect the other way counts as inactive or inconclusive.
# Tests used:
# [1] = qHTS assay to identify small molecule antagonists of the estrogen related receptor (ERR) signaling pathway from Tox21 library - cell viability counter screen (AID 1224834); further: nearly all actives have a fitted effect of over 30% in size
# Method in brief: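 Compounds in DMSO were pinned onto ERR cells that had been incubated for 6 h, and the plates were held at 37 C for 17.5 h. CellTiter-Fluor reagent was then added and fluorescence was measured after 30 min.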
# [2] = molecular target: Luciferin 4-monooxygenase (Photinus pyralis) (UniProt P08659); experiment: qHTS assay to identify small molecule inhibitors of firefly luciferase (AID 1224835); further: nearly all actives have a fitted effect of over 25% in size
# Chain of Luciferin 4-monooxygenase (Photinus pyralis) (P08659 whole entry, looked up): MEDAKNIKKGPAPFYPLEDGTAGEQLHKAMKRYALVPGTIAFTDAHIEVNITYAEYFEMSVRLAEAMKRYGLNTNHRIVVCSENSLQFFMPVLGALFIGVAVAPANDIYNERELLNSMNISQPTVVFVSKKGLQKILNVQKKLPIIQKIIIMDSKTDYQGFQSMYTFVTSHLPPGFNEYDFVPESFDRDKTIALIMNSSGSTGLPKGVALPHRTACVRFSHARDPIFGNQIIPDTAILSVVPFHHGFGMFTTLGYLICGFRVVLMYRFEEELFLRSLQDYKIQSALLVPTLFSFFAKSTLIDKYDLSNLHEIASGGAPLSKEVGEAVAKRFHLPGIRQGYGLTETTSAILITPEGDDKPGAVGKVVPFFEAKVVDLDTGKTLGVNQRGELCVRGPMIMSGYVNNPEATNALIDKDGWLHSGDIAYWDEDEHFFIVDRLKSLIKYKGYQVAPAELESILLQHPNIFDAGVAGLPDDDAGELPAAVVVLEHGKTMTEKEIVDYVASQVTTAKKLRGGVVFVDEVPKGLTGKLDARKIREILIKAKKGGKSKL
# Method in brief: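 Inhibition of purified Photinus luciferase is measured by luminescence. Substrate levels (D-luciferin, ATP) sit at their KM values. Each compound is tested in a concentration series.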
# [3] = qHTS assay to identify small molecule agonists of the constitutive androstane receptor (CAR) signaling pathway - cell viability counter screen (AID 1224836); further: nearly all actives have a fitted effect of over 45% in size
# Method in brief: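 Fluorescence from CellTiter-Fluor indicates live cells after 23 h exposure. The human hepatoma line expresses hCAR and a CYP2B6-2.2kb reporter. Incubation medium contains 0.75 uM PK11195 (final).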
# [4] = qHTS assay to identify small molecule antagonists of the constitutive androstane receptor (CAR) signaling pathway - cell viability counter screen (AID 1224837); further: nearly all actives have a fitted effect of over 45% in size
# Method in brief: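 Cells are seeded, rested 4 hr at 37 C/5% CO2, dosed with compound (15-point series) and 50 nM CITCO, incubated a further 23 hr, and then CellTiter-Fluor reagent is added before fluorescence is read. The line is HepG2 with stable hCAR and CYP2B6-2.2kb.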
# [5] = molecular target: Nuclear receptor subfamily 1 group I member 3 (Homo sapiens) (UniProt Q14994); experiment: qHTS assay to identify small molecule antagonists of the constitutive androstane receptor (CAR) signaling pathway (AID 1224838);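 further: HepG2 cells stably expressing hCAR with CYP2B6 luciferase reporter stimulated by CITCO; nearly all actives have a fitted effect of over 40% in size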
# Chain of Nuclear receptor subfamily 1 group I member 3 (Homo sapiens) (Q14994 whole entry, looked up): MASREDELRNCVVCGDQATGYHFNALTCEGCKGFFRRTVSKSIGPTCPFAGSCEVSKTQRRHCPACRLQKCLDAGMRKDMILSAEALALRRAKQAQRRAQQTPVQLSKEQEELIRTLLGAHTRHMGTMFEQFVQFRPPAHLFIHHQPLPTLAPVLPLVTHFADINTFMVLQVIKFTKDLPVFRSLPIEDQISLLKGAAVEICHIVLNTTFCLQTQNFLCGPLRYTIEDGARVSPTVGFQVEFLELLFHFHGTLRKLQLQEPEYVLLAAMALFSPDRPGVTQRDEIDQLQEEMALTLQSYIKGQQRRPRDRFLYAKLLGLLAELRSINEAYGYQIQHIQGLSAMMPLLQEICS
# Method in brief: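 Luminescence from a CYP2B6-2.2kb promoter reporter in hCAR-expressing HepG2 cells reflects CAR signaling. Cells received compounds at 15 concentrations and 50 nM CITCO (final), then incubated 24 h at 37 C/5% CO2.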
# [6] = molecular target: Nuclear receptor subfamily 1 group I member 3 (Homo sapiens) (UniProt Q14994); experiment: qHTS assay to identify small molecule agonists of the constitutive androstane receptor (CAR) signaling pathway (AID 1224839);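 further: HepG2 cells stably carrying human CAR and a CYP2B6 luciferase reporter; nearly all actives have a fitted effect of over 15% in size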
# Method in brief: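 Stable hCAR/CYP2B6-2.2kb HepG2 line in DMEM with 10% FBS; compounds (15 concentrations) and 0.75 uM PK11195 final, 24 h at 37 C/5% CO2, then ONE-Glo luminescence after 30 min.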
# [7] = qHTS assay to identify small molecule antagonists of the estrogen related receptor signaling pathway with the pleiotropic PPARgamma coactivator (PGC) from Tox21 10K library - cell viability counter screen (AID 1224840; active means well fitted cell-killing curve with a large enough effect in the repeat runs, not every such curve was filed as active; further: nearly all actives have a fitted effect of over 40% in size)
# Method in brief: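 Cell viability is measured by CellTiter-Fluor fluorescence in PGC/ERR cells that receive compounds after a 6-hour attachment period and are then incubated 17.5 hours at 37 C.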
# [8] = qHTS assay to identify small molecule antagonists of the estrogen related receptor signaling pathway with the pleiotropic PPARgamma coactivator (PGC) from Tox21 10K library (AID 1224841; call rule not given here; further: actives are mostly falling curves and most rising ones were filed inactive; nearly all actives have a fitted effect of over 50% in size)
# Method in brief: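 Cells stably carrying the PGC/ERR reporter, seeded at 2,000 per well, received pin-transferred compounds 6 h post-plating. Exposure lasted 18 h at 37 C. Signal: One-Glo luminescence.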
# [9] = qHTS assay to identify small molecule agonists of the estrogen related receptor signaling pathway with the pleiotropic PPARgamma coactivator (PGC) from Tox21 10K library (AID 1224842); further: nearly all actives have a fitted effect of over 15% in size
# Method in brief: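 Luminescence from One-Glo (30 min, room temperature) measured after PGC/ERR cells had 18 h at 37 C with pinned compound (23 nL in DMSO). Cells had been seeded at 2,000 per well and pre-incubated 6 h.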
# [10] = molecular target: Thyrotropin receptor (Homo sapiens) (UniProt P16473); experiment: qHTS assay to identify small molecule agonists of the thyroid stimulating hormone receptor (TSHR) signaling pathway (AID 1224843; calls by dose curve; further: nearly all actives have a fitted effect of over 45% in size)
# Chain of Thyrotropin receptor (Homo sapiens) (P16473 whole entry, looked up): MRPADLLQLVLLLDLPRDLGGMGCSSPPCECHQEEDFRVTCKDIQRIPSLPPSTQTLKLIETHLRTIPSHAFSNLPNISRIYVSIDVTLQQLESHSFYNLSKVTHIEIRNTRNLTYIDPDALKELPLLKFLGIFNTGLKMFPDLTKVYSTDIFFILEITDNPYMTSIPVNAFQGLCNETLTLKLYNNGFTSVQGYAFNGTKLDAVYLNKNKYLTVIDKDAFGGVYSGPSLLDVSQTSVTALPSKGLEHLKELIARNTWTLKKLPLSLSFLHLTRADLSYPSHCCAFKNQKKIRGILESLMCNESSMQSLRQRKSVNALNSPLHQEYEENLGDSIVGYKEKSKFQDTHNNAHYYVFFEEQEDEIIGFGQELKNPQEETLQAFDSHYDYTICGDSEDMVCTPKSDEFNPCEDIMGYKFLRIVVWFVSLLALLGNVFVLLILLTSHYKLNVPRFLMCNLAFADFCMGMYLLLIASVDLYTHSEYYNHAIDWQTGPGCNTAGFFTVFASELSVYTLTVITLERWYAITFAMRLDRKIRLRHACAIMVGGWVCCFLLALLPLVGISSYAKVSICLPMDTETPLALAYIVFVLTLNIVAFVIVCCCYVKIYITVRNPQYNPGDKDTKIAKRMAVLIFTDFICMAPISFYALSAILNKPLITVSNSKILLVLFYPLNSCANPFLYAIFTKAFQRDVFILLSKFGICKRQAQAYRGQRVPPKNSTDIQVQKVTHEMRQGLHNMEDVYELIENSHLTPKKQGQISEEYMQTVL
# Method in brief: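 Agonist activity read as cAMP rise via d2/cryptate HTRF competition, 1 h room-temperature detection, in HEK293 cells expressing TSHR. Fifteen-point titrations, each run in triplicate, with a 30 min room-temperature incubation beforehand.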
# [11] = qHTS assay to identify small molecule agonists of the hypoxia (HIF-1) signaling pathway - cell viability counter screen (AID 1224844; calls by dose curve; further: nearly all actives have a fitted effect of over 50% in size; further: potency means the concentration at half of the fitted maximal effect)
# Method in brief: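 Viability counter screen: HRE-bla ME-180 cells plated 5 hrs before compound addition, treated 17 hrs at 37C and 5% CO2, then CellTiter-Glo added after the FRET reporter read; luminescence after 30 min.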
# [12] = qHTS assay to identify small molecule agonists of H2AX (AID 1224845; active means well fitted activation curve with a large enough effect in the signal ratio in the repeat runs, not every such curve was filed as active; the % refers to the signal ratio)
# Method in brief: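 Phospho-H2AX Ser139 measured by HTRF (ex 320 nm; em 665 and 620 nm) after 24 hr antibody incubation. Compounds, 15 concentrations, 0.76% DMSO, were applied to CHO-K1 cells for 3hr at 37C before lysis.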
# [13] = qHTS assay to identify small molecule agonists of the hypoxia (HIF-1) signaling pathway (AID 1224846; active means well fitted activation curve with a large enough effect in the signal ratio in the repeat runs, not every such curve was filed as active; the % refers to the signal ratio)
# Method in brief: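 Agonist mode reporter screen. ME-180 cells stably expressing bla under HRE control received test compounds in DMSO for 17 hrs (37C, 5% CO2), and beta-lactamase activity was then detected with the CCF4-AM FRET substrate.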
# [14] = qHTS assay to identify small molecule agonists of H2AX - cell viability counter screen (AID 1224847; calls by dose curve; further: top concentration of the series differs between compounds; nearly all actives have a fitted effect of over 30% in size)
# Method in brief: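 Viability of CHO-K1 (wild type) cells after 3 hr compound exposure was measured by CellTiter-Glo luminescence.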
# [15] = qHTS assay to identify small molecule antagonists of the estrogen related receptor (ERR) signaling pathway from Tox21 library (AID 1224848); further: nearly all actives have a fitted effect of over 50% in size
# Method in brief: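 Luciferase luminescence (ONE-Glo, 30 min room temperature) was the read-out. Cells of the NTP-supplied ERR line, 2,000 per well, were given 6 h at 37 C before compound addition in DMSO and 18 h exposure at 37 C.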
# [16] = qHTS assay to identify small molecule agonists of the estrogen related receptor (ERR) signaling pathway from Tox21 library (AID 1224849; calls by dose curve; further: nearly all actives have a fitted effect of over 15% in size); settings: ERR reporter cell line, ONE-Glo luciferase, 18 h; at 92.4 µM (top of the series)
# Method in brief: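 Quantitative HTS in agonist format: NTP ERR cell line, compounds transferred in DMSO after 6 h plating, 18 h incubation at 37 C, ONE-Glo luminescence endpoint.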
# [17] = qHTS RealTime-Glo MT Cell Viability Assay in HepG2 cells - 24 hour (AID 1224867); further: nearly all actives have a fitted effect of over 50% in size
# Method in brief: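 HepG2 suspension premixed with RealTime-Glo reagents is plated at 600 cells per well and left 5 h at 37 C/5% CO2. Compounds in DMSO then go in, and bioluminescence reflecting viable cell number is recorded over 40 h.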
# [18] = qHTS RealTime-Glo MT Cell Viability Assay in HEK293 cells - 32 hour (AID 1224868)
# Method in brief: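 Reads taken at 0, 8, 16, 24, 32 and 40 h from the same wells. HEK293 cells (600/well) carried RealTime-Glo reagents from seeding, with compound added after a 5 h settle at 37 C.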
# [19] = A CellTox Green Cytotoxicity Assay to monitor cytotoxicity in HEK293 cells - 0 hour (AID 1224869); further: nearly all actives have a fitted effect of over 50% in size
# Method in brief: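 Dead-cell fluorescence measured kinetically: asymmetric cyanine dye, HEK293, 600 cells/well, 5 h settle, 23 nL cpd/DMSO, 37 C, reads 0–40 h every 8 h.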
SMILES,Potency [1],Potency [2],Potency [3],Potency [4],Potency [5],Potency [6],Potency [7],Potency [8],Potency [9],Potency [10],Potency [11],Potency [12],outcome [13],Potency [14],Potency [15],"activity change, positive = activation [16]",Potency [17],Potency [18],Potency [19]
CCCCOCCO,inactive,inactive,inactive,inactive,inactive,inactive,inactive,inactive,inactive,inactive,inactive,inactive,inactive,inactive,inactive,5.31% (inactive) and -0.958% (inactive),inactive,inactive,inactive
CC1CC(OC(=O)c2ccccc2O)CC(C)(C)C1 (stereo unspecified),inactive,inactive,inactive,inactive,inactive,inactive,inactive,,,inactive,48.5 µM (active) and inactive,inactive,,inactive,,,inactive,inactive,inactive
ClC1=C(Cl)C(Cl)(Cl)C(Cl)=C1Cl,inactive,inactive,inactive,inactive,inactive,inactive,inactive,inactive,inactive,inactive,11 µM (active) and 6.17 µM (active),inactive,,inactive,inactive,5.38% (inactive) and 4.2% (inactive),inactive,,inactive
C=C(C)C(=O)OCCCCCCCCCCCC,inactive,inactive,inactive,inactive,inactive,inactive,inactive,inactive,inactive,inactive,inactive,inactive,inactive,inactive,inactive,5.32% (inactive) and 1.41% (inactive),inactive,inactive,inactive
CCCCCCC(C)(C)S,inactive,inactive,inactive,inactive,inactive,inactive,inactive,,,inactive,inactive,inactive,inactive,inactive,,,inactive,inactive,inactive
C=C(C#N)C(=O)OCC,inactive,inactive,inactive,inactive,inactive,inactive,inactive,inactive,inactive,inactive,inactive,inactive,inactive,inactive,inactive,7.93% (inactive) and 0.135% (inactive),inactive,inactive,inactive
O=C1CCCCC1,inactive,inactive,inactive,inactive,inactive,inactive,inactive,inactive,inactive,,inactive,inactive,inactive,inactive,inactive,-2.85% (inactive) and -5.66% (inactive),inactive,inactive,inactive
